Screening data deposited in PubChem by National Center for Advancing Translational Sciences (NCATS).
A selection: hits, their analogues and other compounds. The true share with any hit is near 2.4%.
Cruzain inh noDet – qHTS Assay for Promiscuous and Specific Inhibitors of Cruzain (without detergent); AID 1476, 2009; Potency, µM, without a hit: max response, negative = inhibition, hits mostly inhibitors; purified cruzain, Z-FR-AMC fluorescence, no detergent; actives 2.3% (n = 200,000); Cruzipain (Trypanosoma cruzi), P25779;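 note: plate controls were enzyme without inhibitor for no effect and buffer without enzyme for full effect; nearly all actives have a fitted effect of over 40% in size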
Target sequence (P25779 123-467 limits assumed): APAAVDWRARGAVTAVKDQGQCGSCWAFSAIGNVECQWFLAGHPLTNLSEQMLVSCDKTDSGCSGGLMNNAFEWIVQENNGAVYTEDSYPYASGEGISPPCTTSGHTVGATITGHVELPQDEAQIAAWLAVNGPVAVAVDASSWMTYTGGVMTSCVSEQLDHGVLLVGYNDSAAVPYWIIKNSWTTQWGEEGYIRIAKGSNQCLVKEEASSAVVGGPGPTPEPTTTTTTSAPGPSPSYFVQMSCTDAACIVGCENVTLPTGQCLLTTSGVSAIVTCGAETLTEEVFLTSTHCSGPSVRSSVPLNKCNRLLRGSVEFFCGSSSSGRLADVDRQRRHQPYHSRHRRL
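Purified cruzain at 1.5 nM, pre-incubated 15 min with compound at room temperature in 100 mM sodium acetate pH 5.5, 5 mM DTT, 0.00005% Triton X-100. Reaction started with 2 uM Z-FR-AMC; AMC fluorescence increase over 60 s gives rate.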
Cruzain inh Det – qHTS Assay for Promiscuous and Specific Inhibitors of Cruzain (with detergent). Cruzipain (Trypanosoma cruzi), P25779. purified cruzain, Z-FR-AMC fluorescence, 0.01% Triton. AID 1478, 2009. Potency, µM, for inactives: max response, negative = inhibition, hits mostly inhibitors. actives 0.43% (n = 200,000);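 note: plate controls were neutral wells for no effect and buffer without enzyme for full effect; nearly all actives have a fitted effect of over 40% in size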
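15 min RT preincubation of 1.5 nM cruzain with compound, then 2 uM Z-FR-AMC added; kinetic AMC fluorescence, 60 s delta. Triton X-100 0.01%, pH 5.5.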
An asterisk follows results filed as active; ? = inconclusive. Calls come from the whole dose curve; as a rule, active = well fitted curve in the direction sought with a large enough effect; inconclusive = small, poorly fitted or top-dose-only effect, or another doubt; inactive = no such curve, though single readings can be large; an effect the other way counts as inactive or inconclusive. Potency is the fitted concentration of half-maximal effect.

SMILES	Cruzain inh noDet	Cruzain inh Det
Cc1cccc(N2CCN(C(=O)c3ccc(Cl)c(S(=O)(=O)N4CCc5ccccc5C4)c3)CC2)c1C	10µM*	-4%
CC#N	-9%	2%
O=C(Nc1ccc([N+](=O)[O-])cc1)c1cn(-c2ccccc2)nc1-c1cc2ccccc2o1	7.9µM*	-3%
Cc1c(Cl)cccc1N/C(SCC(=O)N1CCCCCC1)=C(/C#N)c1nc2ccccc2s1	10µM*	-5%
CC(=O)c1sc(NC(=O)c2c(-c3ccccc3)c(-c3ccccc3)nn(C)c2=O)nc1C	?	-7%
COc1ccccc1C(=O)Nc1cc2c(cc1N1CCCCC1)n(C)c(=O)n2C	-2%	-5%
CS(=O)(=O)Nc1ccc(Nc2c3ccccc3nc3ccccc23)cc1	-7%	0%
COc1ccc(/C=N/Nc2ccccc2)cc1Cn1nc(C)c([N+](=O)[O-])c1C	13µM*	3%
Cc1ccc2[nH]c(=O)c(CN(Cc3nnnn3Cc3ccccc3)C3CCCC3)cc2c1	3%	-13%
CCOC(=O)c1c(C)[nH]c(C(=O)CSc2ccccc2)c1C	?	0%
COc1ccccc1OCc1nnc(SCC(=O)Nc2ccc(C)cc2)n1C	8%	3%
COc1ccc(Cl)cc1N(CC(=O)N/N=C/c1ccc(OC(C)C)cc1)S(=O)(=O)c1ccc(C)c([N+](=O)[O-])c1	5µM*	-2%
C=CCn1c(-c2ccccc2)c[nH]c1=S	7%	2%
O=C1C=C(Nc2nc(C(=O)O)cc(=O)[nH]2)c2ccccc2C1=O	-3%	-5%
COc1ccc(NCc2nnc(SCC(=O)Nc3nc(-c4ccccc4)cs3)n2-c2ccccc2)cc1	25µM*	-1%
CC(=O)Nc1c(C)nn(-c2ccccc2)c1N1CCC(C(=O)Nc2ccccc2C(F)(F)F)CC1	26%	2%
Cn1cccc1/C=C1\C(=O)NC(=O)N(CCC2=CCCCC2)C1=O	20µM*	-5%
CC(=O)c1sc(N/N=C\c2cccc(Br)c2)nc1C	0.2µM*	13µM*
COCCn1c(SCc2nc3scc(-c4ccc(Cl)cc4)c3c(=O)[nH]2)nnc1-c1cccc(C)c1	25µM*	-6%
C=CCOC(=O)N[C@@H](Cc1ccccc1)/C(C(=O)OC)=C(\C)NCc1ccccc1	-9%	2%
COC(=O)C1=CN(C)C=C(C(=O)OC)C1c1ccc(O)c(OC)c1	-2%	1%
CCC(C)C(=O)Nc1nc(C)c(-c2csc(Nc3ccccc3OC)n2)s1 (stereo unspecified)	?	-2%
CN(C)c1ccc(-c2nccc(Nc3ccc(F)cc3)n2)cc1	20%	-16%
O=C(CSc1nc2ccccc2s1)N1CCCCC1	-6%	-3%
Cn1c(SCC(=O)Nc2cccc(Br)c2)nnc1-c1cc2ccccc2o1	13µM*	1%
SMILES	Cruzain inh noDet	Cruzain inh Det
CNC(=S)N=Nc1c(O)[nH]c2ccc(C(C)C)cc12	-1%	-8%
CC(=O)c1ccc(NC(=O)CSc2nccn2Cc2ccc3c(c2)OCO3)cc1	-6%	-7%
COc1ccc(Cc2nc3ccc(C(=O)NCCc4ccc(Cl)cc4)cc3o2)cc1	2%	-2%
CNc1nc(OCC(F)(F)F)nc(N2CCOCC2)n1	-3%	3%
O=C(/C(=N\Nc1ccc([N+](=O)[O-])cc1)Sc1nnnn1-c1ccccc1)c1ccccc1	?	-8%
CC(C)c1ccc2[nH]c(O)c(N=NC(=O)c3cccc(S(=O)(=O)N4CCCCC4)c3)c2c1	25µM*	-7%
O=C(Cn1c(=O)n(Cc2ccc3c(c2)OCO3)c(=O)c2ccc(C(=O)NC3CCCCC3)cc21)Nc1ccccc1F	13µM*	0%
Cc1ccc(NC(=O)c2ccc(OC(=O)COc3cccc(Cl)c3)cc2)cc1	13µM*	-2%
O=C(CSc1nc(-c2ccc(F)cc2)nc2c1Cc1ccccc1O2)Nc1cccc(C(=O)O)c1	-2%	-4%
O=C(Nc1nnc(C2CC2)o1)c1ccc(S(=O)(=O)N2CCCc3ccccc32)cc1	23%	-5%
O=C(c1ccc2nc(-c3ccco3)c(-c3ccco3)nc2c1)N1CCC2(CC1)OCCO2	?	25µM*
Cc1cccc(C2=NN(c3ccc(Br)cc3)[C@@H](C(=O)N3CCOC3=O)[C@@H]2C)c1	28µM*	0%
Cc1cc(NC(=O)CS(=O)(=O)c2cn(Cc3ccccc3Cl)c3ccccc23)no1	25µM*	-4%
COc1ccc(Nc2cc(C(=O)NCCCN3CCN(c4ccc(OC)cc4)CC3)c3ccccc3n2)cc1	-6%	-27%
COc1ccc(C(=O)NCC(c2ccco2)S(=O)(=O)c2cccs2)cc1 (stereo unspecified)	?	-2%
O=S(=O)(c1ccccc1)N1CCC2(CCCN(c3ccccc3)C2)CC1	2%	0%
Cc1ccc(C(=O)NCC(=O)OCC(=O)Nc2ncc(C(F)(F)F)cc2Cl)cc1	6.3µM*	7.1µM*
COC(=O)NC(CCc1ccccc1)C(C(C)=O)C(=O)OC (stereo unspecified)	-3%	-2%
Cc1ccc(-n2nc3cc(C)c(NC(=S)NC(=O)/C=C/c4ccco4)cc3n2)cc1	?	-5%
COc1cccc(Cn2ccn(-c3ccc(F)cc3)c(=O)c2=O)c1	-2%	-3%
CCCCOC(=O)CCn1[nH]c(=O)c2ccccc2c1=O	-5%	-3%
COc1cccc(CNC(=O)CCc2c(C)nn(-c3ccc(N4CCOCC4)nn3)c2C)c1	-9%	-1%
Cc1ccccc1-c1nnc(CN2CCN(c3cccc(C)c3C)CC2)o1	8%	-5%
Cc1ccc(Nc2nc3ccccc3s2)c(C)c1	-3%	-9%
COc1ccc(-n2c(C)cc(-c3csc(NC(=O)c4ccc(S(=O)(=O)N(C)C)cc4)n3)c2C)cc1	10µM*	-1%
SMILES	Cruzain inh noDet	Cruzain inh Det
Cc1ccccc1NCc1ccc(O)c2ncccc12	6%	-6%
O=C(N/N=C\c1ccc(F)cc1)c1cc(OCC(F)(F)F)ccc1OCC(F)(F)F	12%	-3%
COc1ccccc1Cc1nc2ccccc2nc1SCC(=O)NCc1ccccc1Cl	0%	3%
O=C(c1ccc(F)cc1)c1ccc(N2CCCC2)cc1	2%	-7%
CCC(C)S(=O)(=O)c1oc(-c2cccs2)nc1S(=O)(=O)c1ccccc1 (stereo unspecified)	-23%	-8%
C#CCn1c(=NC(=O)c2ccc(S(=O)(=O)N3CCCc4ccccc43)cc2)sc2cc(S(N)(=O)=O)ccc21	7.9µM*	-2%
Cc1ccccc1-c1ccc(C(=O)NCc2ccccc2)o1	8%	-2%
O=c1oc2cc(OCc3ccc(F)cc3F)ccc2cc1-c1ccc2ccccc2n1	13µM*	-2%
CCc1cccc(-n2c(=O)c3cccnc3n2CC(=O)NCc2ccc(C)cc2)c1	-17%	1%
CC(=O)Nc1ccc(S(=O)(=O)Nc2cccc(-c3ccc(N4CCC(C)CC4)nn3)c2)cc1	11%	-3%
COc1ccc(C)cc1NC(=O)NC(C)c1c(-n2cccc2)sc(C)c1C (stereo unspecified)	?	-5%
c1ccc(-c2ccc(N3CCCC4(CCNCC4)C3)cc2)cc1	32µM*	-3%
COc1ccc(CN=Cc2[nH]c3ccc(Br)c(Cl)c3c2O)cc1	25µM*	-15%
COc1ccc(C(=O)NC(=S)Nc2cc3oc4ccccc4c3cc2OC)cc1	7.9µM*	-3%
CNC(=S)N/N=C/c1ccc(OCC(=O)Nc2c(C)cc(C)cc2C)c(OC)c1	4%	-6%
O=C(Nc1nc(-c2ccc(Cl)s2)cs1)c1cccs1	?	-8%
CCN(Cc1ccccc1)C(=O)CN1C(=O)COc2ccc(S(=O)(=O)N3CCOCC3)cc21	21%	-2%
Cc1ccc2c(c1)-c1c(ssc1=S)C(C)(C)N2C(=O)c1ccco1	16µM*	-16%
